High-throughput results as filed in PubChem BioAssay.
CDC25B CDK2 inh: human CDC25B-CDK2/CyclinA binding inhibition | 94,000 compounds, 0.72% hits | HTRF CDC25B-CDK2/CyclinA binding, anti-His/anti-Flag; hits give high values | P30305+P24941 | z-score (test concentration not listed); in the data active = z-score above about 3.2
TAR Tat displ: HIV-1 TAR-Tat binding disruption | HIV-1 TAR RNA, Tat peptide displacement FRET; hits give high values | AID 1259389 | 100,000 compounds, 0.6% hits | z-score (no concentration beside the values); active = z-score of 3 or more in at least 2 runs
Hits are given with their value; – = inactive; · = no result given. Rows were chosen to be rich in hits. Some 0.9% of all compounds tested hit in one or more screens of this group.

SMILES	CDC25B CDK2 inh	TAR Tat displ
Cn1cccc1-c1cc2n(n1)CCC(=O)N2CC(=O)NCc1ccco1	·	–
COC(=O)c1c(OC)cc2c(c1C)Oc1c(Cl)c(OC(C)=O)c(Cl)c(C)c1C(=O)O2	·	–
O=C1c2oc3ccc(F)cc3c(=O)c2C(c2cccs2)N1CCCN1CCOCC1 (stereo not given)	·	–
COc1cc2nc(Nc3ccc(C)c(C)c3)nc(N)c2cc1OC	9.26	–
COC(=O)C1=C(C(=O)OC)SC(=C2C(=S)C(C)(C)Nc3cc(C)c(C)cc32)S1	–	–
O=C(O)CSc1ccc(F)cc1	·	–
CS(=O)(=O)N1CCc2cc(C(=O)NCc3ccco3)ccc21	–	14
CC1(C)OC(=O)C(=CNc2ccc(F)c(Cl)c2)C(=O)O1	–	·
O=C1Nc2c(C(=O)O)cccc2C1=O	–	21
CCCCOC(=O)Nc1sc(C)c(C)c1C(=O)OCC	–	–
O=C(NCc1ccccn1)C1CCN(c2ncnc3c2sc2cccc(F)c23)CC1	–	–
O=C(Nc1cccc2cccnc12)c1ccco1	5.61	–
CCSCCOC(=O)C1=C(C)NC2=C(C(=O)CC(c3ccccc3)C2)C1c1cccc(F)c1 (stereo not given)	–	–
O=c1c(NCCc2ccc(Cl)cc2)c(-c2ccc(Cl)cc2)c1=O	·	–
O=C1CC(C(=O)Nc2ccc3c(c2)OCO3)n2ncnc2N1 (stereo not given)	–	–
CCOCCCNc1cc(N2CCC(C)CC2)c2noc3c2c1C(=O)c1ccccc1-3	–	–
Cc1cccnc1NC(=O)C1CC(=O)OC12CCCCC2 (stereo not given)	13.7	–
O=C(CSc1ccsc1[N+](=O)[O-])Nc1c(F)cc(F)cc1Br	–	–
COc1ccc(-c2cc3nc(C)cc(NCc4cccnc4)n3n2)cc1OC	–	5.06
CCc1noc2ncnc(N3CCCC(C(=O)NC4CC4)C3)c12 (stereo not given)	·	–
C=CCSCC=C	·	15.2
Cn1c(/C=C/c2ccc3c(c2)OCO3)nc2ccccc2c1=O	–	–
COc1cccc(OCCSc2nc3ccccc3n2CC(=O)OC(C)C)c1	–	–
Cc1ccc(-c2ccccc2)n1-c1cccnc1	17	–
O=C(NC1CCSC1=O)c1ccc(-c2ccccc2)cc1 (stereo not given)	–	–
SMILES	CDC25B CDK2 inh	TAR Tat displ
COc1ccc(OC)c(CCCCCc2cc(OC)ccc2OC)c1	–	·
Cc1cc(C)c2c(-n3cccc3)nn(CCCC(=O)NCc3ccco3)c2n1	·	–
O=C(NCc1ccccc1)Nc1ccc2snnc2c1	11.3	–
O=C(NCc1ccccn1)C(=O)NCC(c1ccco1)S(=O)(=O)c1ccccc1 (stereo not given)	·	–
O=C(Nc1ccc(F)cc1)c1c[nH]n2c(=O)cc(C3CCNCC3)nc12	–	–
COc1cc(C2CC(=O)NC3=C2C(=O)CC(C)(C)C3)cc(Cl)c1O (stereo not given)	–	–
Clc1ccccc1/C=C/c1nn2c(-c3ccncc3)nnc2s1	–	–
CC(=O)OC[C@H]1O[C@@H](OCc2ccccc2)[C@H](OC(C)=O)[C@@H](OC(C)=O)[C@@H]1OC(C)=O	–	·
O=C(Nc1ccc(O)cc1)c1cccc(-n2cnnc2)n1	·	12
CCN(CC)c1ncnc2c1cnn2-c1ccc(Cl)cc1	–	·
COc1ccc(-c2cc3nc(C)cc(NCC(C)C)n3n2)cc1OC	–	–
Cc1noc2ncnc(NC3CC3)c12	·	–
COC(=O)C1=C(C(=O)OC)SC(=C2C(=S)C(C)(C)Nc3ccc(C)cc32)S1	18	–
CN(C)CCCNc1cc(N(C)CCO)c2noc3c2c1C(=O)c1ccccc1-3	–	7
Cc1cc2nc(NC3=NCN(Cc4ccco4)CN3)nc(C)c2cc1C	14	–
COc1cc(NC(=O)CSc2nc3nccnc3c(=O)n2Cc2ccco2)cc(OC)c1	–	–
Cc1cccc2nc(-c3ccccn3)c(Nc3ccc4c(c3)OCO4)n12	–	–
CCCCN(CC)CCNC(=O)c1nn(C)c2c1CS(=O)(=O)c1ccccc1-2	–	–
Cc1ccc(CSc2nc3c(c(=O)[nH]2)C(c2ccc(O)c(O)c2)CC(=O)N3)cc1 (stereo not given)	–	12.5
Cc1ccc2nc(-c3ccco3)[nH]c2c1	–	–
O=C1c2cc([N+](=O)[O-])ccc2-c2ccc([N+](=O)[O-])cc21	–	·
Cc1c(Cl)ccc2c(=O)c(C(=O)O)c[nH]c12	–	–
c1ccc(CNc2cc(-c3ccccc3)nc3nncn23)cc1	4.61	–
CC1CCC(NC(=O)C2CCN(S(=O)(=O)c3ccc4[nH]c(=O)ccc4c3)CC2)CC1 (stereo not given)	·	–
O=C(Nc1ccc(Br)cc1)N1CCSc2ncccc21	·	–
SMILES	CDC25B CDK2 inh	TAR Tat displ
O=C(/C=C/c1ccc(O)c(O)c1)c1ccc(O[C@@H]2O[C@H](CO)[C@@H](O)[C@H](O)[C@H]2O)c(O)c1O	·	31
CC1CN(C)C(C)C(/C=C(/C#N)C(N)=S)C1=O (stereo not given)	7.9	·
CC(C)Oc1ccc(-c2cn3nc(C4CC4)sc3n2)cc1	–	–
CCCN1CCN(c2cc(NCCOC)c3c4c(onc24)-c2ccccc2C3=O)CC1	–	–
Cc1cc(C)c2c(=O)[nH]c(SCC(=O)c3ccc(O)c(O)c3)nc2n1	–	30.5
O=C(CCc1nc2sc3c(c2c(=O)[nH]1)CCCCC3)N1CCN(c2ccc(F)cc2)CC1	·	–
COc1ccccc1/C=C/c1nc(C#N)c(N2CCCCC2)o1	–	–
O=c1[nH]c2ccc(NCc3ccc(-c4ccccc4)o3)cc2[nH]1	–	–
COc1ccc(S(=O)(=O)N(CCC#N)CCC#N)cc1OC	–	·
O=C(O)c1ccc2c(c1)[C@@H]1C=CC[C@@H]1[C@H](c1cccc(Cl)c1)N2	–	·
CCN(CC)c1ccc(NS(=O)(=O)c2ccc3c(c2)CC(C)N3C(=O)C2CC2)c(C)c1 (stereo not given)	·	–
CCc1nnc2c3ccccc3nc(Nc3ccc(OC)cc3)n12	–	–
CCCn1cnc2cc(NCc3ccc(C)cc3)ccc21	13	–
Cc1cc(C)c2oc(C(=O)Nc3sc4c(c3C(=O)NCc3ccco3)CCC4)cc(=O)c2c1	–	–
O=C(O)c1ccc2c3c(ccc(C(=O)O)c13)C(=O)NC2=O	–	–
O=C1C[C@@H](c2ccc(O)cc2)Oc2cc(O[C@@H]3O[C@H](CO)[C@@H](O)[C@H](O)[C@H]3O)cc(O)c21	·	–
O=C(NCc1ccco1)c1ccc2c(=O)[nH]c3c(C(=O)NCC4CCCO4)sc(=S)n3c2c1 (stereo not given)	·	4.7
COc1cccc(C2CC(=O)N3CN(Cc4ccco4)CSC3=C2C#N)c1OC (stereo not given)	3.4	–
CC(C)(C)c1ccc(C2Nc3cccc4cccc(c34)N2)cc1	–	7.08
CC(=O)Nc1ccc2nc3c(=O)[nH]c(=O)[nH]c3nc2c1	8.04	–
Cc1nc2cc(NCc3ccncc3)ccc2n1C	14	–
CC(C)NC(=O)c1sc(=S)n2c1[nH]c(=O)c1ccc(C(=O)NC(C)c3ccccc3)cc12 (stereo not given)	·	–
O=C(c1cccnc1)N(c1ccc2oc(=O)sc2c1)S(=O)(=O)c1ccc(F)cc1	–	–
Cc1ccc2scc(N3CCN(Cc4ccccc4)CC3)c(=O)c2c1	·	–
Nc1ccc(-c2nc3cc(N)c(Cl)cc3[nH]2)cc1	–	5.5
O=C1CC(c2ccc(O)c(O)c2)c2c(nc(SCc3ccccc3)[nH]c2=O)N1 (stereo not given)	–	16.6
O=C(CSc1nc2ccccc2c(=O)[nH]1)Nc1cccc(Cl)c1	·	–
NCCc1ccc(O)c(O)c1	–	24.6
O=C(O)Cn1ncc2c1-c1ccoc1CC2	11.3	–
